A selection: hits, their analogues and other compounds. The true share with any hit is near 1.1%.
AmpC inh no detg: inhibitors of E. coli AmpC beta-lactamase without detergent; P00811; AmpC nitrocefin hydrolysis, absorbance 480 nm, 0.0001% Triton; hit rate 0.52% among 330,000; Potency, µM (doses to about 57.1 µM), hits mostly inhibitors; AID 485341; further: nearly all actives have a fitted effect of over 20% in size
Target sequence (P00811 whole entry, looked up): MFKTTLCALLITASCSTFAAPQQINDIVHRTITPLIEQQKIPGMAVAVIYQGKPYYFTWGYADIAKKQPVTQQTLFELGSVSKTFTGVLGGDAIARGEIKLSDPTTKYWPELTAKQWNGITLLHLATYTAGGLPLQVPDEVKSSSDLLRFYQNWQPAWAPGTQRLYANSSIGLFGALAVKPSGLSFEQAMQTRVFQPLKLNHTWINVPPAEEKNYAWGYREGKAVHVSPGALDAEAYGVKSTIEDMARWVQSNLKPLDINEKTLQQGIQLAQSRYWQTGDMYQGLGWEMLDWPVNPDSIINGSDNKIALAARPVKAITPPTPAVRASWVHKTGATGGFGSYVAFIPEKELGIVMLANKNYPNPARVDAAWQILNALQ
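20 mM phosphate pH 7.0 + 0.01% (detergent screen) or 0.0001% Triton X-100; 5.3 nM AmpC reagent; cpd preinc 15 min RT; nitrocefin (800 uM stock) to start; A480 q20 s × 4 min; Activity was normalised to no-enzyme and no-compound control wells.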
AmpC detergent: inhibitors of E. coli AmpC beta-lactamase with detergent | AmpC hydrolysis of nitrocefin, absorbance 480 nm, 0.01% Triton | Potency, µM (highest dose often 114 µM), actives largely listed as inhibitors | P00811 | hit rate 0.041% among 370,000; further: nearly all actives have a fitted effect of over 25% in size
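AmpC (5.3 nM in the dispensed reagent) in 20 mM phosphate pH 7.0 with 0.01% (detergent screen) or 0.0001% Triton X-100 was preincubated with compounds for 15 min at room temperature. Nitrocefin was then added from an 800 uM solution, and hydrolysis was followed at 480 nm.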
Vaccinia Venus: vaccinia inhibition (Venus reporter); Vaccinia virus Venus reporter expression, fluorescence; Potency, µM (highest dose often 36.5 µM), most hits filed as inhibitors; hit rate 0.46% among 330,000; calls by dose curve; tested in A549 cells; further: nearly all actives have a fitted effect of over 30% in size
Vaccinia mCherry: vaccinia inhibition (mCherry reporter) | Vaccinia virus mCherry reporter infection, fluorescence | AID 720579 | hit rate 0.63% among 310,000 | Potency, µM (top dose mostly 36.5 µM), most hits filed as inhibitors; calls by dose curve; tested in A549 cells; further: nearly all actives have a fitted effect of over 35% in size
A number is an active result; ! = not active in a repeat. Unless noted, the call rests on the fitted dose curve; in most records, active means well fitted curve in the direction sought with a large enough effect; inconclusive means small, poorly fitted or top-dose-only effect, or another doubt; inactive means no such curve, though single readings can be large; an effect the other way counts as inactive or inconclusive.

Results for CN(C)c1nc(N)nc(Nc2ccccc2C#N)n1 ?
AmpC inh no detg: 0.2µM; AmpC detergent: inactive; Vaccinia Venus: inactive

What do the screens show for `CCOc1ccc2nc(N3CCCC3C(=O)N3CCC(c4nc5ccccc5o4)CC3)nc(C)c2c1` (stereo unspecified)?
Vaccinia Venus: inactive; Vaccinia mCherry: inactive

Results for O=C(c1cc(-c2ccco2)on1)N1CCN(c2ccccc2)CC1 ?
AmpC inh no detg: 3.2µM; AmpC detergent: inactive; Vaccinia Venus: inactive; Vaccinia mCherry: inactive

Results for CCOC(=O)CS(=O)(=O)c1ccccc1 ?
AmpC inh no detg: inactive; AmpC detergent: inactive; Vaccinia Venus: inactive; Vaccinia mCherry: inactive

How did COc1ccc(-n2nc3c(N4CCC(C(=O)NCc5cccc(F)c5)CC4)nnc(C)c3c2C)cc1 do in these assays?
AmpC detergent: inactive; Vaccinia Venus: 28µM; Vaccinia mCherry: inconclusive

What do the screens show for `O=C(NCCC1=CCCCC1)c1ccc(Cl)c(S(=O)(=O)Nc2ccccc2)c1`?
AmpC inh no detg: inactive; AmpC detergent: inactive; Vaccinia Venus: inconclusive; Vaccinia mCherry: inactive

Results for O=C(c1ccc2c(c1)OCO2)N1CCOc2ccc(CN3CCC(Oc4cccnc4)CC3)cc2C1 ?
Vaccinia Venus: inactive; Vaccinia mCherry: inactive

What do the screens show for `Oc1ccc(/C=N/n2c(-c3ccco3)csc2=Nc2cccnc2)c(O)c1`?
AmpC inh no detg: inactive; AmpC detergent: inactive; Vaccinia Venus: 10µM; Vaccinia mCherry: 10µM

Results for COC(=O)c1ccccc1-c1cc(C)cc2c1OC(CNC(=O)c1cnc(C)cn1)C2 (stereo unspecified) ?
Vaccinia Venus: inactive; Vaccinia mCherry: inactive

Results for Cc1ccc(/C=C2/NC(=O)N(Cc3ccc(Br)cc3)C2=O)o1 ?
AmpC inh no detg: 2.5µM; AmpC detergent: inactive; Vaccinia Venus: inactive; Vaccinia mCherry: inactive

How did COc1cc2c(cc1OC)CN(C(=O)[C@@H]1C[C@H](NCc3cn(C)c4ccccc34)CN1C1Cc3ccccc3C1)CC2 do in these assays?
Vaccinia Venus: inactive; Vaccinia mCherry: inactive

Results for CCOc1ccc2nc(N3CCC(C(=O)NCCCN4CCOCC4)CC3)sc2c1 ?
AmpC inh no detg: inactive; AmpC detergent: inactive; Vaccinia Venus: inactive; Vaccinia mCherry: inactive

What do the screens show for `O=C1C=C2C=C[C@@H]3C[C@@]2(O1)[C@H]1CCCCN31`?
Vaccinia Venus: 14µM; Vaccinia mCherry: inconclusive

What do the screens show for `CCOc1cc(/C=N/Nc2nnc(C)n2N)ccc1OC(C)=O`?
AmpC inh no detg: inactive; AmpC detergent: inactive; Vaccinia Venus: inconclusive; Vaccinia mCherry: 28µM

How did CC(C)N1C[C@@H](Sc2ccccn2)C[C@H]1C(=O)Nc1ccc2c(c1)Nc1ccccc1CC2 do in these assays?
Vaccinia Venus: inactive; Vaccinia mCherry: inactive

Results for Cc1c(C(=O)NCc2ccc(F)cc2)sc2ncnc(NCC3CCCO3)c12 (stereo unspecified) ?
Vaccinia Venus: inactive; Vaccinia mCherry: inactive

How did COc1ccc(-n2ncc(Cl)c(Cl)c2=O)cc1 do in these assays?
AmpC inh no detg: inactive; AmpC detergent: inactive; Vaccinia Venus: inactive; Vaccinia mCherry: inactive

What do the screens show for `CC1=CC(=O)c2c(O)ccc(O)c2C1=O`?
AmpC inh no detg: 14.1µM; AmpC detergent: inconclusive

What do the screens show for `Cc1cc(F)ccc1S(=O)(=O)Nc1ccccc1C(=O)NC1CCN(Cc2ccccc2)CC1`?
AmpC inh no detg: inactive; AmpC detergent: inconclusive; Vaccinia Venus: 10µM; Vaccinia mCherry: inconclusive

Results for CN(C)CCCNC(=O)C[C@H]1C[C@H](C(=O)N2CCCCC2)[C@@]2(C)c3[nH]c4ccc(Cl)cc4c3CCN2C1=O ?
AmpC inh no detg: inactive; Vaccinia Venus: inactive; Vaccinia mCherry: inactive

Results for CCCN1CNc2c(c(=O)[nH]c(=S)n2CCC(C)C)C1 ?
Vaccinia Venus: inactive; Vaccinia mCherry: inactive

How did NC(Cc1ccc(Cl)cc1)c1csc(NC(=O)NCC2CCCCC2)n1 (stereo unspecified) do in these assays?
Vaccinia Venus: 10µM; Vaccinia mCherry: inactive

How did Cc1cccc(N(C(=O)Cn2nnc3ccccc32)C(C(=O)NC(C)(C)C)c2ccsc2)c1C (stereo unspecified) do in these assays?
AmpC inh no detg: 0.22µM; AmpC detergent: inactive; Vaccinia Venus: inactive; Vaccinia mCherry: inactive

What do the screens show for `O=C(/C=C1\NC2(CCCC2)Cc2ccccc21)C(=O)N/N=C/c1ccccc1O`?
AmpC inh no detg: inactive; AmpC detergent: inconclusive; Vaccinia Venus: inconclusive; Vaccinia mCherry: 13µM

Results for CCOC(=O)c1c(NC(=O)c2cccs2)sc2c1CCCC2 ?
AmpC inh no detg: inactive; AmpC detergent: inactive; Vaccinia Venus: inactive; Vaccinia mCherry: inactive

Results for CC(=O)N1CCC[C@H]1C(=O)N1CCc2c(cnc(C)c2CNC(=O)/C=C/c2cccs2)C1 ?
Vaccinia Venus: inactive; Vaccinia mCherry: inactive

Results for COc1cccc(CN2CCC3(CCC(CNC(=O)c4ccccc4)O3)CC2)c1 (stereo unspecified) ?
Vaccinia Venus: inactive; Vaccinia mCherry: inactive

What do the screens show for `O=C(NC1CCCCC1)NC1CC2CCC(C1)N2C(=S)NCc1ccco1` (stereo unspecified)?
AmpC inh no detg: inactive; AmpC detergent: inactive; Vaccinia Venus: inactive; Vaccinia mCherry: inactive

How did CCCCCc1cc(=O)oc2c(C(CCN3CCCC3)c3cc(OC)c(OC)c(OC)c3)c(OC)cc(OC)c12 (stereo unspecified) do in these assays?
AmpC inh no detg: inactive; AmpC detergent: inactive; Vaccinia Venus: 16µM; Vaccinia mCherry: 14µM

How did COc1ccccc1-c1ccc(C(=O)N(C)CC2COCCO2)c(N2CCN(c3ccccc3F)CC2)n1 (stereo unspecified) do in these assays?
Vaccinia Venus: inactive; Vaccinia mCherry: inactive

What do the screens show for `O=C(c1ccc(N2CCC(NCCCn3ncc4ccccc43)CC2)cc1)N1CCc2ccccc2C1`?
Vaccinia Venus: inactive; Vaccinia mCherry: inactive

What do the screens show for `CCN(CC)C(=O)CSc1nc(N)c(C(=O)Nc2ccc(OC)cc2)s1`?
AmpC inh no detg: inactive; AmpC detergent: inconclusive; Vaccinia Venus: inconclusive; Vaccinia mCherry: 12.6µM

How did NC(CCc1ccccc1)c1csc(NC(=O)Nc2ccccc2Oc2ccccc2)n1 (stereo unspecified) do in these assays?
Vaccinia Venus: 11µM; Vaccinia mCherry: inconclusive

What do the screens show for `CCOCCCNC(=S)N1C2CCC1CC(NC(=O)NC1CCCCC1)C2` (stereo unspecified)?
AmpC inh no detg: 0.32µM; AmpC detergent: inactive; Vaccinia Venus: inactive; Vaccinia mCherry: inactive

Results for Cc1cc(-c2ccccc2)nc(N/N=C/c2ccc(O)cc2)n1 ?
AmpC inh no detg: inactive; AmpC detergent: inactive; Vaccinia Venus: inactive; Vaccinia mCherry: 8.9µM

How did Cc1ccc(NC2=C(Cl)C(=O)OC2OC(=O)c2ccco2)cc1C (stereo unspecified) do in these assays?
AmpC inh no detg: inactive; AmpC detergent: inactive; Vaccinia Venus: inactive; Vaccinia mCherry: inactive

What do the screens show for `Cc1ccc(S(=O)(=O)n2nc(OC(=O)c3ccccc3C)cc2N)cc1`?
AmpC inh no detg: 32µM; AmpC detergent: inactive; Vaccinia Venus: inactive; Vaccinia mCherry: inactive

Results for O=C1NC(=O)/C(=C/c2ccc(-c3cccc([N+](=O)[O-])c3)o2)S1 ?
AmpC inh no detg: inactive; AmpC detergent: inactive; Vaccinia Venus: inactive; Vaccinia mCherry: inactive

Results for CC(=O)OC1C(OC(C)=O)C2C(C)CC3OC(=O)C(C)C3CC2(C)C1OC(C)=O (stereo unspecified) ?
Vaccinia Venus: inactive; Vaccinia mCherry: inactive
